Laboratory results reported in PubChem BioAssay AID1159580 (chemical genetic matrix, 2015).
In all, about 5,500 compounds went through this assay and about 2,000 (36%) were called active. Roughly 18% stayed inconclusive and do not appear here. The list shows a part of the results. Values without a mark were called inactive. Cut-off read from the data, not from the text of the source: active = normalized growth mostly below about 0.91 (no sharp cut-off); inconclusive = no clear call, values can overlap the other calls; inactive = mostly above about 0.92.

Assay: chemical genetic growth profiling, strain panel (AID 1159580);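 note: tested at 20 µM; growth read once vehicle control cultures reached saturation at 30 °C; 1 = growth at the plate median or of vehicle wells; lower values mean less growth of the strain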
Details: growth OD

With c1ccc(CC2=NCCN2)cc1 the normalized growth (S. cerevisiae deletion strains, locus YJR075W, strain HOC1, active compounds read low) was 1, the normalized growth (S. cerevisiae deletion strains, locus YKL009W, strain mrt4, active compounds read low) was 0.695 (active) and the normalized growth (S. cerevisiae deletion strains, locus YKL068W, active compounds read low) was 0.837 (active). The normalized growth (S. cerevisiae deletion strains, locus YKL085W, strain MDH1 (second series), active compounds read low) was 0.836 (active), the normalized growth (S. cerevisiae deletion strains, locus YKL085W, strain MDH1, active compounds read low) was 0.836 (active) and the normalized growth (S. cerevisiae deletion strains, locus YKL160W, strain elf1, active compounds read low) was 1.03. It also gave a normalized growth (S. cerevisiae deletion strains, locus YKL190W, strain CNB1, active compounds read low) of 0.998, a normalized growth (S. cerevisiae deletion strains, locus YKR001C, strain vps1, active compounds read low) of 0.913 and a normalized growth (S. cerevisiae deletion strains, locus YKR026C, strain gcn3, active compounds read low) of 1.03. For the same compound, the normalized growth (S. cerevisiae deletion strains, locus YKR091W, strain srl3, active compounds read low) was 1.01, the normalized growth (S. cerevisiae deletion strains, locus YLL001W, strain dnm1, active compounds read low) was 1.01 and the normalized growth (S. cerevisiae deletion strains, locus YLL026W, active compounds read low) was 1.02. It also gave a normalized growth (S. cerevisiae deletion strains, locus YLL041C, strain sdh2, active compounds read low) of 1.01, a normalized growth (S. cerevisiae deletion strains, locus YLR027C, strain aat2, active compounds read low) of 1.02 and a normalized growth (S. cerevisiae deletion strains, locus YLR039C, strain RIC1, active compounds read low) of 0.931. For the same compound, the normalized growth (S. cerevisiae deletion strains, locus YLR058C, strain SHM2, active compounds read low) was 0.984, the normalized growth (S. cerevisiae deletion strains, locus YLR102C, strain apc9, active compounds read low) was 0.897 (active) and the normalized growth (S. cerevisiae deletion strains, locus YLR113W, strain HOG1, active compounds read low) was 0.957. For the same compound, the normalized growth (S. cerevisiae deletion strains, locus YLR221C, strain rsa3, active compounds read low) was 0.997, the normalized growth (S. cerevisiae deletion strains, locus YLR258W, strain gsy2, active compounds read low) was 1.01 and the normalized growth (S. cerevisiae deletion strains, locus YLR262C, strain YPT6 (second series), active compounds read low) was 1.03. The normalized growth (S. cerevisiae deletion strains, locus YLR262C, strain YPT6, active compounds read low) was 0.927, the normalized growth (S. cerevisiae deletion strains, locus YLR268W, strain sec22, active compounds read low) was 0.905 and the normalized growth (S. cerevisiae deletion strains, locus YLR320W, strain mms22, active compounds read low) was 0.989. The normalized growth (S. cerevisiae deletion strains, locus YLR330W, strain CHS5, active compounds read low) was 0.97, the normalized growth (S. cerevisiae deletion strains, locus YLR342W, strain FKS1 (second series), active compounds read low) was 1.01 and the normalized growth (S. cerevisiae deletion strains, locus YLR342W, strain FKS1, active compounds read low) was 1.03. It also gave a normalized growth (S. cerevisiae deletion strains, locus YLR357W, strain rsc2, active compounds read low) of 1.03, a normalized growth (S. cerevisiae deletion strains, locus YLR370C, strain arc18, active compounds read low) of 1.01 and a normalized growth (S. cerevisiae deletion strains, locus YLR371W, strain rom2, active compounds read low) of 0.909. It also gave a normalized growth (S. cerevisiae deletion strains, locus YLR384C, strain iki3, active compounds read low) of 1.03, a normalized growth (S. cerevisiae deletion strains, locus YLR418C, strain cdc73, active compounds read low) of 1.01 and a normalized growth (S. cerevisiae deletion strains, locus YML016C, strain PPZ1, active compounds read low) of 1.01. For the same compound, the normalized growth (S. cerevisiae deletion strains, locus YML032C, strain rad52, active compounds read low) was 0.915, the normalized growth (S. cerevisiae deletion strains, locus YML120C, strain ndi1, active compounds read low) was 1.01 and the normalized growth (S. cerevisiae deletion strains, locus YML124C, strain tub3, active compounds read low) was 0.904 (active). For the same compound, the normalized growth (S. cerevisiae deletion strains, locus YMR058W, strain fet3, active compounds read low) was 1.03, the normalized growth (S. cerevisiae deletion strains, locus YMR078C, strain ctf18, active compounds read low) was 0.907 (active) and the normalized growth (S. cerevisiae deletion strains, locus YMR125W, strain sto1, active compounds read low) was 1.01. It also gave a normalized growth (S. cerevisiae deletion strains, locus YMR129W, active compounds read low) of 1.02, a normalized growth (S. cerevisiae deletion strains, locus YMR205C, strain PFK2, active compounds read low) of 1 and a normalized growth (S. cerevisiae deletion strains, locus YMR223W, strain ubp8, active compounds read low) of 0.916. For the same compound, the normalized growth (S. cerevisiae deletion strains, locus YMR231W, strain pep5, active compounds read low) was 1.01, the normalized growth (S. cerevisiae deletion strains, locus YMR263W, strain SAP30, active compounds read low) was 0.978 and the normalized growth (S. cerevisiae deletion strains, locus YMR307W, strain GAS1, active compounds read low) was 1.03. The normalized growth (S. cerevisiae deletion strains, locus YNL067W, strain RPL9B, active compounds read low) was 0.957, the normalized growth (S. cerevisiae deletion strains, locus YNL071W, strain lat1, active compounds read low) was 1.03 and the normalized growth (S. cerevisiae deletion strains, locus YNL128W, strain TEP1, active compounds read low) was 1.01. For the same compound, the normalized growth (S. cerevisiae deletion strains, locus YNL153C, strain GIM3, active compounds read low) was 0.987, the normalized growth (S. cerevisiae deletion strains, locus YNL183C, strain NPR1, active compounds read low) was 0.943 and the normalized growth (S. cerevisiae deletion strains, locus YNL209W, strain ssb2, active compounds read low) was 1.02. The normalized growth (S. cerevisiae deletion strains, locus YNL233W, strain BNI4, active compounds read low) was 0.98, the normalized growth (S. cerevisiae deletion strains, locus YNL248C, strain rpa49, active compounds read low) was 1.05 and the normalized growth (S. cerevisiae deletion strains, locus YNL250W, strain rad50, active compounds read low) was 0.822 (active). For the same compound, the normalized growth (S. cerevisiae deletion strains, locus YNL271C, strain bni1, active compounds read low) was 0.837 (active), the normalized growth (S. cerevisiae deletion strains, locus YNL298W, strain CLA4, active compounds read low) was 0.79 (active) and the normalized growth (S. cerevisiae deletion strains, locus YNL307C, strain MCK1, active compounds read low) was 0.877 (active). The normalized growth (S. cerevisiae deletion strains, locus YNL322C, strain KRE1 (second series), active compounds read low) was 1.01, the normalized growth (S. cerevisiae deletion strains, locus YNL322C, strain KRE1, active compounds read low) was 0.987 and the normalized growth (S. cerevisiae deletion strains, locus YNR049C, strain mso1, active compounds read low) was 0.996. For the same compound, the normalized growth (S. cerevisiae deletion strains, locus YNR052C, strain pop2, active compounds read low) was 0.911 (active), the normalized growth (S. cerevisiae deletion strains, locus YOL006C, strain TOP1, active compounds read low) was 1.09 and the normalized growth (S. cerevisiae deletion strains, locus YOL012C, strain htz1) was 1.4. The normalized growth (S. cerevisiae deletion strains, locus YOL147C, strain pex11, active compounds read low) was 0.915 (active), the normalized growth (S. cerevisiae deletion strains, locus YOR001W, strain rrp6, active compounds read low) was 1 and the normalized growth (S. cerevisiae deletion strains, locus YOR061W, strain CKA2, active compounds read low) was 0.986. The normalized growth (S. cerevisiae deletion strains, locus YOR069W, strain VPS5, active compounds read low) was 0.968, the normalized growth (S. cerevisiae deletion strains, locus YOR070C, strain gyp1, active compounds read low) was 0.998 and the normalized growth (S. cerevisiae deletion strains, locus YOR080W, strain dia2, active compounds read low) was 1.02. For the same compound, the normalized growth (S. cerevisiae deletion strains, locus YOR083W, strain WHI5, active compounds read low) was 0.976, the normalized growth (S. cerevisiae deletion strains, locus YOR106W, strain vam3, active compounds read low) was 1.03 and the normalized growth (S. cerevisiae deletion strains, locus YOR136W, strain idh2, active compounds read low) was 0.937. The normalized growth (S. cerevisiae deletion strains, locus YOR144C, strain elg1, active compounds read low) was 0.917 (active), the normalized growth (S. cerevisiae deletion strains, locus YOR184W, strain ser1, active compounds read low) was 0.899 and the normalized growth (S. cerevisiae deletion strains, locus YOR231W, strain MKK1, active compounds read low) was 0.976. For the same compound, the normalized growth (S. cerevisiae deletion strains, locus YOR265W, strain rbl2, active compounds read low) was 0.99, the normalized growth (S. cerevisiae deletion strains, locus YOR270C, strain vph1, active compounds read low) was 1.11 and the normalized growth (S. cerevisiae deletion strains, locus YOR290C, strain snf2, active compounds read low) was 1. The normalized growth (S. cerevisiae deletion strains, locus YOR316C, strain cot1, active compounds read low) was 0.919 (active), the normalized growth (S. cerevisiae deletion strains, locus YPL051W, strain arl3, active compounds read low) was 0.989 and the normalized growth (S. cerevisiae deletion strains, locus YPL055C, strain LGE1, active compounds read low) was 0.995. The normalized growth (S. cerevisiae deletion strains, locus YPL078C, strain atp4, active compounds read low) was 1.04, the normalized growth (S. cerevisiae deletion strains, locus YPL106C, strain sse1, active compounds read low) was 1.02 and the normalized growth (S. cerevisiae deletion strains, locus YPL240C, strain hsp82, active compounds read low) was 1.02. For the same compound, the normalized growth (S. cerevisiae deletion strains, locus YPL241C, strain CIN2, active compounds read low) was 0.99, the normalized growth (S. cerevisiae deletion strains, locus YPL256C, strain CLN2, active compounds read low) was 0.941 and the normalized growth (S. cerevisiae deletion strains, locus YPR119W, strain clb2, active compounds read low) was 0.896 (active). The normalized growth (S. cerevisiae deletion strains, locus YPR141C, strain kar3, active compounds read low) was 0.767 (active), the normalized growth (S. cerevisiae deletion strains, locus YPR163C, strain tif3, active compounds read low) was 0.885 (active) and the normalized growth (S. cerevisiae deletion strains, locus YPR167C, strain met16, active compounds read low) was 0.906 (active). For the same compound, the normalized growth (S. cerevisiae deletion strains, strain wtn01, active compounds read low) was 0.917 and the normalized growth (S. cerevisiae strains, strain wild type, active compounds read low) was 1.
